# Tests used:
# Assay in all cases: PBM; 200 nM protein, PBS
# Conditions in all cases: dsDNA, one strand shown
# [1] = target: HESX1 (Homo sapiens, UniProt Q9UBX0 95-180, R165K)
# [2] = target: HOXB4 (Homo sapiens, UniProt P17483 148-234)
# [3] = target: HESX1 (Homo sapiens, UniProt Q9UBX0 95-180)
# [4] = target: HOXB4 (Homo sapiens, UniProt P17483 148-234, V174I)
# [5] = target: HESX1 (Homo sapiens, UniProt Q9UBX0 95-180, R109Q)
# [6] = target: HESX1 (Homo sapiens, UniProt Q9UBX0 95-180, P111T)
# [7] = target: HESX1 (Homo sapiens, UniProt Q9UBX0 95-180, F115L)
# [8] = target: SHOX (Homo sapiens, UniProt O15266 103-189)
# [9] = target: ALX1 (Homo sapiens, UniProt Q15699 118-204, L144V)
# [10] = target: ALX3 (Homo sapiens, UniProt O95076 139-225, N203Q)
# [11] = target: SHOX (Homo sapiens, UniProt O15266 103-189, R173C)
# [12] = target: ALX1 (Homo sapiens, UniProt Q15699 118-204, L144R)
# [13] = target: ALX3 (Homo sapiens, UniProt O95076 139-225)
# [14] = target: PROP1 (Homo sapiens, UniProt O75360 56-141)
# [15] = target: PROP1 (Homo sapiens, UniProt O75360 56-141, R99H)
# [16] = target: ALX3 (Homo sapiens, UniProt O95076 139-225, L168Q)
# [17] = target: ALX3 (Homo sapiens, UniProt O95076 139-225, L168V)
# [18] = target: PROP1 (Homo sapiens, UniProt O75360 56-141, F88S)
# [19] = target: ALX1 (Homo sapiens, UniProt Q15699 118-204)
# [20] = target: ALX3 (Homo sapiens, UniProt O95076 139-225, N203S)
# ALX3 (Homo sapiens, UniProt O95076 139-225, N203S), sequence (O95076 139-225 N203S): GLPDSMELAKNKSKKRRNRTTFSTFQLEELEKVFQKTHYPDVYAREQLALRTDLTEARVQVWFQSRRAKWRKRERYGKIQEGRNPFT
# PROP1 (Homo sapiens, UniProt O75360 56-141), sequence (O75360 56-141): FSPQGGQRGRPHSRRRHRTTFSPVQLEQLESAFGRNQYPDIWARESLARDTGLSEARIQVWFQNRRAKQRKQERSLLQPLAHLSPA
# HESX1 (Homo sapiens, UniProt Q9UBX0 95-180), sequence (Q9UBX0 95-180): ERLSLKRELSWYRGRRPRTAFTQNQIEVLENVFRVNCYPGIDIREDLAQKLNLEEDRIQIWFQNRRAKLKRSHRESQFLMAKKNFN
# ALX1 (Homo sapiens, UniProt Q15699 118-204, L144R), sequence (Q15699 118-204 L144R): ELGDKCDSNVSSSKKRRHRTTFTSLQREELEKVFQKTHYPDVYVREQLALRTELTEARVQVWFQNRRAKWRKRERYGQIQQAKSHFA
# HOXB4 (Homo sapiens, UniProt P17483 148-234), sequence (P17483 148-234): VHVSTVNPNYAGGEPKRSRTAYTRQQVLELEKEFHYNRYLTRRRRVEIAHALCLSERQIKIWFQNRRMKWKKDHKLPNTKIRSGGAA
# HESX1 (Homo sapiens, UniProt Q9UBX0 95-180, R165K), sequence (Q9UBX0 95-180 R165K): as the sequence (Q9UBX0 95-180) above, with R71K counted along it
# ALX3 (Homo sapiens, UniProt O95076 139-225, L168V), sequence (O95076 139-225 L168V): as the sequence (O95076 139-225 N203S) above, with L30V, S65N counted along it
# ALX3 (Homo sapiens, UniProt O95076 139-225, N203Q), sequence (O95076 139-225 N203Q): as the sequence (O95076 139-225 N203S) above, with S65Q counted along it
# HESX1 (Homo sapiens, UniProt Q9UBX0 95-180, P111T), sequence (Q9UBX0 95-180 P111T): as the sequence (Q9UBX0 95-180) above, with P17T counted along it
# PROP1 (Homo sapiens, UniProt O75360 56-141, R99H), sequence (O75360 56-141 R99H): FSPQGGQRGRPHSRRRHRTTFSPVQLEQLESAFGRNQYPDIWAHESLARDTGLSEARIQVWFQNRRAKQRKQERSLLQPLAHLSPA
# HESX1 (Homo sapiens, UniProt Q9UBX0 95-180, R109Q), sequence (Q9UBX0 95-180 R109Q): as the sequence (Q9UBX0 95-180) above, with R15Q counted along it
# ALX1 (Homo sapiens, UniProt Q15699 118-204, L144V), sequence (Q15699 118-204 L144V): as the sequence (Q15699 118-204 L144R) above, with R27V counted along it
# PROP1 (Homo sapiens, UniProt O75360 56-141, F88S), sequence (O75360 56-141 F88S): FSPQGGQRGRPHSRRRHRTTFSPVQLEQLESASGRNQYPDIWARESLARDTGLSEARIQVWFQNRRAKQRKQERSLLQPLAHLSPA
# ALX3 (Homo sapiens, UniProt O95076 139-225), sequence (O95076 139-225): as the sequence (O95076 139-225 N203S) above, with S65N counted along it
# SHOX (Homo sapiens, UniProt O15266 103-189), sequence (O15266 103-189): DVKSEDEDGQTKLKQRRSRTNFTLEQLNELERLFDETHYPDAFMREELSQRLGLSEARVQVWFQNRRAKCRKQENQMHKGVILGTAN
# SHOX (Homo sapiens, UniProt O15266 103-189, R173C), sequence (O15266 103-189 R173C): as the sequence (O15266 103-189) above, with R71C counted along it
# ALX3 (Homo sapiens, UniProt O95076 139-225, L168Q), sequence (O95076 139-225 L168Q): as the sequence (O95076 139-225 N203S) above, with L30Q, S65N counted along it
# HOXB4 (Homo sapiens, UniProt P17483 148-234, V174I), sequence (P17483 148-234 V174I): as the sequence (P17483 148-234) above, with V27I counted along it
# ALX1 (Homo sapiens, UniProt Q15699 118-204), sequence (Q15699 118-204): as the sequence (Q15699 118-204 L144R) above, with R27L counted along it
# HESX1 (Homo sapiens, UniProt Q9UBX0 95-180, F115L), sequence (Q9UBX0 95-180 F115L): as the sequence (Q9UBX0 95-180) above, with F21L counted along it
Sequence,binding signal [1],binding signal [2],binding signal [3],binding signal [4],binding signal [5],binding signal [6],binding signal [7],binding signal [8],binding signal [9],binding signal [10],binding signal [11],binding signal [12],binding signal [13],binding signal [14],binding signal [15],binding signal [16],binding signal [17],binding signal [18],binding signal [19],binding signal [20]
GCAAGGGC,"6.38 upbm affinity estimate (log intensity, higher = more binding, comparable within an allelic series)","7.23 upbm affinity estimate (log intensity, higher = more binding, comparable within an allelic series)","6.38 upbm affinity estimate (log intensity, higher = more binding, comparable within an allelic series)","7.22 upbm affinity estimate (log intensity, higher = more binding, comparable within an allelic series)","6.49 upbm affinity estimate (log intensity, higher = more binding, comparable within an allelic series)","6.49 upbm affinity estimate (log intensity, higher = more binding, comparable within an allelic series)","6.53 upbm affinity estimate (log intensity, higher = more binding, comparable within an allelic series)",–,–,–,–,–,–,–,–,–,–,–,–,–
GGCAATTA,"12.3 upbm affinity estimate (log intensity, higher = more binding, comparable within an allelic series)","13.1 upbm affinity estimate (log intensity, higher = more binding, comparable within an allelic series)","12.4 upbm affinity estimate (log intensity, higher = more binding, comparable within an allelic series)","13.6 upbm affinity estimate (log intensity, higher = more binding, comparable within an allelic series)","8.87 upbm affinity estimate (log intensity, higher = more binding, comparable within an allelic series)","10.9 upbm affinity estimate (log intensity, higher = more binding, comparable within an allelic series)","7.6 upbm affinity estimate (log intensity, higher = more binding, comparable within an allelic series)","11.7 upbm affinity estimate (log intensity, higher = more binding, comparable within an allelic series)","11.4 upbm affinity estimate (log intensity, higher = more binding, comparable within an allelic series)","8.35 upbm affinity estimate (log intensity, higher = more binding, comparable within an allelic series)","9.38 upbm affinity estimate (log intensity, higher = more binding, comparable within an allelic series)","11 upbm affinity estimate (log intensity, higher = more binding, comparable within an allelic series)","12.2 upbm affinity estimate (log intensity, higher = more binding, comparable within an allelic series)","11.1 upbm affinity estimate (log intensity, higher = more binding, comparable within an allelic series)","11.3 upbm affinity estimate (log intensity, higher = more binding, comparable within an allelic series)","10.3 upbm affinity estimate (log intensity, higher = more binding, comparable within an allelic series)","9.79 upbm affinity estimate (log intensity, higher = more binding, comparable within an allelic series)","7.46 upbm affinity estimate (log intensity, higher = more binding, comparable within an allelic series)","12 upbm affinity estimate (log intensity, higher = more binding, comparable within an allelic series)","8.36 upbm affinity estimate (log intensity, higher = more binding, comparable within an allelic series)"
CTAATTAC,"13.2 upbm affinity estimate (log intensity, higher = more binding, comparable within an allelic series)","13.6 upbm affinity estimate (log intensity, higher = more binding, comparable within an allelic series)","13.2 upbm affinity estimate (log intensity, higher = more binding, comparable within an allelic series)","14.4 upbm affinity estimate (log intensity, higher = more binding, comparable within an allelic series)","9.51 upbm affinity estimate (log intensity, higher = more binding, comparable within an allelic series)","11.8 upbm affinity estimate (log intensity, higher = more binding, comparable within an allelic series)","7.95 upbm affinity estimate (log intensity, higher = more binding, comparable within an allelic series)","12.8 upbm affinity estimate (log intensity, higher = more binding, comparable within an allelic series)","12.2 upbm affinity estimate (log intensity, higher = more binding, comparable within an allelic series)","8.37 upbm affinity estimate (log intensity, higher = more binding, comparable within an allelic series)","10.1 upbm affinity estimate (log intensity, higher = more binding, comparable within an allelic series)","11.8 upbm affinity estimate (log intensity, higher = more binding, comparable within an allelic series)","12.9 upbm affinity estimate (log intensity, higher = more binding, comparable within an allelic series)","12 upbm affinity estimate (log intensity, higher = more binding, comparable within an allelic series)","12 upbm affinity estimate (log intensity, higher = more binding, comparable within an allelic series)","11 upbm affinity estimate (log intensity, higher = more binding, comparable within an allelic series)","10.5 upbm affinity estimate (log intensity, higher = more binding, comparable within an allelic series)","7.85 upbm affinity estimate (log intensity, higher = more binding, comparable within an allelic series)","12.9 upbm affinity estimate (log intensity, higher = more binding, comparable within an allelic series)","8.5 upbm affinity estimate (log intensity, higher = more binding, comparable within an allelic series)"
TATTAGAA,"8 upbm affinity estimate (log intensity, higher = more binding, comparable within an allelic series)","10.9 upbm affinity estimate (log intensity, higher = more binding, comparable within an allelic series)","8.34 upbm affinity estimate (log intensity, higher = more binding, comparable within an allelic series)","11 upbm affinity estimate (log intensity, higher = more binding, comparable within an allelic series)",–,"7.87 upbm affinity estimate (log intensity, higher = more binding, comparable within an allelic series)",–,–,–,–,–,–,–,–,–,–,–,–,–,–
CCCTACGG,"6.51 upbm affinity estimate (log intensity, higher = more binding, comparable within an allelic series)","7.88 upbm affinity estimate (log intensity, higher = more binding, comparable within an allelic series)","6.45 upbm affinity estimate (log intensity, higher = more binding, comparable within an allelic series)","7.93 upbm affinity estimate (log intensity, higher = more binding, comparable within an allelic series)","6.54 upbm affinity estimate (log intensity, higher = more binding, comparable within an allelic series)","6.48 upbm affinity estimate (log intensity, higher = more binding, comparable within an allelic series)","6.43 upbm affinity estimate (log intensity, higher = more binding, comparable within an allelic series)",–,–,–,–,–,–,–,–,–,–,–,–,–
CAATTAGC,"13.2 upbm affinity estimate (log intensity, higher = more binding, comparable within an allelic series)","13.3 upbm affinity estimate (log intensity, higher = more binding, comparable within an allelic series)","13.3 upbm affinity estimate (log intensity, higher = more binding, comparable within an allelic series)","14 upbm affinity estimate (log intensity, higher = more binding, comparable within an allelic series)","9.79 upbm affinity estimate (log intensity, higher = more binding, comparable within an allelic series)","11.7 upbm affinity estimate (log intensity, higher = more binding, comparable within an allelic series)","7.74 upbm affinity estimate (log intensity, higher = more binding, comparable within an allelic series)","12.7 upbm affinity estimate (log intensity, higher = more binding, comparable within an allelic series)","11.9 upbm affinity estimate (log intensity, higher = more binding, comparable within an allelic series)","8.26 upbm affinity estimate (log intensity, higher = more binding, comparable within an allelic series)","9.99 upbm affinity estimate (log intensity, higher = more binding, comparable within an allelic series)","11.5 upbm affinity estimate (log intensity, higher = more binding, comparable within an allelic series)","12.6 upbm affinity estimate (log intensity, higher = more binding, comparable within an allelic series)","11.8 upbm affinity estimate (log intensity, higher = more binding, comparable within an allelic series)","11.9 upbm affinity estimate (log intensity, higher = more binding, comparable within an allelic series)","10.7 upbm affinity estimate (log intensity, higher = more binding, comparable within an allelic series)","10.1 upbm affinity estimate (log intensity, higher = more binding, comparable within an allelic series)","7.57 upbm affinity estimate (log intensity, higher = more binding, comparable within an allelic series)","12.8 upbm affinity estimate (log intensity, higher = more binding, comparable within an allelic series)","8.45 upbm affinity estimate (log intensity, higher = more binding, comparable within an allelic series)"

# From PMC11006913
